# Assay results reported in PubChem BioAssay (Tox21).
# Where “and” joins values, the source holds several entries; their conditions need not be identical. Equal values may be shown once. Records with an inconclusive call do not appear. Entries that show only a call come without a potency. The source holds several records for some structures; these can differ, active in one and inactive in another. Calls of active or inactive are those of the source. Unless noted, the call rests on the fitted dose curve; in most records, active means well fitted curve in the direction sought with a large enough effect in the repeat runs; inconclusive means weak or mixed curves; inactive means no such curve, though single readings can be large; an effect the other way counts as inactive or inconclusive.
# Assays:
# [1] = qHTS assay to identify small molecule antagonists of the estrogen related receptor (ERR) signaling pathway from Tox21 library - cell viability counter screen (AID 1224834); further: nearly all actives have a fitted effect of over 30% in size; further: potency means the concentration at half of the fitted maximal effect
# Method in brief: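 Viability readout (CellTiter-Fluor fluorescence, 30 min at 37 C) multiplexed with the ERR assay; cells treated 17.5 h at 37 C with compounds delivered in DMSO.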
# [2] = biological target: Luciferin 4-monooxygenase (Photinus pyralis) (UniProt P08659); experiment: qHTS assay to identify small molecule inhibitors of firefly luciferase (AID 1224835); further: series mostly up to about 120 µM; nearly all actives have a fitted effect of over 25% in size
# Sequence of Luciferin 4-monooxygenase (Photinus pyralis) (P08659 whole entry, looked up): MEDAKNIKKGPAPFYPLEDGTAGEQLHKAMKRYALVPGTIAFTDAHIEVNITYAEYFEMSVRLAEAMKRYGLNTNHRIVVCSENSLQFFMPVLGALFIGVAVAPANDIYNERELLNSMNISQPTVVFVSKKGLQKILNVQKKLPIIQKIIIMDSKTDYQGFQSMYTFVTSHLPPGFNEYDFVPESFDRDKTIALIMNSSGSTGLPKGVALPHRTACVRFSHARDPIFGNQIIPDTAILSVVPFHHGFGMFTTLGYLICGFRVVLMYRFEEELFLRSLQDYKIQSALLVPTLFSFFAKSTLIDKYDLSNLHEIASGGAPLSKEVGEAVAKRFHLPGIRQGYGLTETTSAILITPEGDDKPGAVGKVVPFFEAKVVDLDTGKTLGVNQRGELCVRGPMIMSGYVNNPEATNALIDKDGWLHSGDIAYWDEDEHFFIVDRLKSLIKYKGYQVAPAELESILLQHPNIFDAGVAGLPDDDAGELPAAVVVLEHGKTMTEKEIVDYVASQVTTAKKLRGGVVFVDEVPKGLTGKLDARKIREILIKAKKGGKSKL
# Method in brief: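 Biochemical qHTS: compounds run as interplate titrations against purified firefly enzyme, with D-luciferin and ATP each at its KM concentration. Light output recorded by CCD imaging.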
# [3] = qHTS assay to identify small molecule agonists of the constitutive androstane receptor (CAR) signaling pathway - cell viability counter screen (AID 1224836); further: series mostly up to about 92 µM; nearly all actives have a fitted effect of over 45% in size
# Method in brief: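 Counter screen multiplexed with the CAR reporter readout: HepG2 cells co-transfected with hCAR and the CYP2B6-2.2kb construct receive a 15-concentration compound series and 0.75 uM PK11195 (final), then CellTiter-Fluor fluorescence is read after 23 h.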
# [4] = qHTS assay to identify small molecule antagonists of the constitutive androstane receptor (CAR) signaling pathway - cell viability counter screen (AID 1224837); further: series mostly up to about 92 µM; nearly all actives have a fitted effect of over 45% in size
# Method in brief: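 Fluorescence from CellTiter-Fluor served as the viability signal. Human hepatoma HepG2 cells stably bearing hCAR and CYP2B6-2.2kb received compound plus CITCO (50 nM final) for 23 hr.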
# [5] = biological target: Nuclear receptor subfamily 1 group I member 3 (Homo sapiens) (UniProt Q14994); experiment: qHTS assay to identify small molecule antagonists of the constitutive androstane receptor (CAR) signaling pathway (AID 1224838);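 further: HepG2 cells stably expressing hCAR with CYP2B6 luciferase reporter stimulated by CITCO; nearly all actives have a fitted effect of over 40% in size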; further: potency means the concentration at half of the fitted maximal effect
# Sequence of Nuclear receptor subfamily 1 group I member 3 (Homo sapiens) (Q14994 whole entry, looked up): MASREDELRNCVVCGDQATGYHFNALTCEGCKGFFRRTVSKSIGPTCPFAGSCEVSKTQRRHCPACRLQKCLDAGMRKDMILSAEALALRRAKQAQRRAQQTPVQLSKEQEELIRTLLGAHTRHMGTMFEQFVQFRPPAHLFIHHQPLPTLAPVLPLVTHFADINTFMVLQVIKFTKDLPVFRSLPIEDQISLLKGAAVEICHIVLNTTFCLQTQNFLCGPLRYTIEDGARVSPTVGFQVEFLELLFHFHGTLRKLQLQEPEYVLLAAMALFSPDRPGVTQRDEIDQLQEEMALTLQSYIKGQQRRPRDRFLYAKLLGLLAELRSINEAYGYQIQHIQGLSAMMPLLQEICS
# Method in brief: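 Quantitative HTS in double-stable HepG2-CYP2B6-hCAR cells. After 4 h plating, cells get compound (15 concentrations) and CITCO at 50 nM final, incubate 24 h at 37 C, then ONE-Glo luminescence is read.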
# [6] = biological target: Nuclear receptor subfamily 1 group I member 3 (Homo sapiens) (UniProt Q14994); experiment: qHTS assay to identify small molecule agonists of the constitutive androstane receptor (CAR) signaling pathway (AID 1224839); further: nearly all actives have a fitted effect of over 15% in size; further: potency means the concentration at half of the fitted maximal effect
# Method in brief: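 A 15-concentration quantitative screen uses HepG2 cells co-transfected stably with human CAR and CYP2B6-2.2kb reporter. Treatment lasts 24 h with 0.75 uM PK11195 final present; ONE-Glo luminescence is the signal.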
# [7] = qHTS assay to identify small molecule antagonists of the estrogen related receptor signaling pathway with the pleiotropic PPARgamma coactivator (PGC) from Tox21 10K library - cell viability counter screen (AID 1224840; active means well fitted cell-killing curve with a large enough effect in the repeat runs, not every such curve was filed as active; further: nearly all actives have a fitted effect of over 40% in size)
# Method in brief: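 Compounds in DMSO, alongside positive and negative controls, were pinned onto PGC/ERR cells (2,000 per well). Exposure lasted 17.5 hours at 37 C, followed by a 30-minute CellTiter-Fluor incubation and fluorescence reading.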
# [8] = qHTS assay to identify small molecule agonists of the estrogen related receptor signaling pathway with the pleiotropic PPARgamma coactivator (PGC) from Tox21 10K library (AID 1224842); further: nearly all actives have a fitted effect of over 15% in size; further: potency means the concentration at half of the fitted maximal effect
# Method in brief: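 PGC/ERR reporter cell line, 2,000 cells per well, incubated 6 h at 37 C before 23 nL compound in DMSO was added. After 18 h at 37 C, One-Glo luminescence read following 30 min at room temperature.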
# [9] = biological target: Thyrotropin receptor (Homo sapiens) (UniProt P16473); experiment: qHTS assay to identify small molecule agonists of the thyroid stimulating hormone receptor (TSHR) signaling pathway (AID 1224843; calls by dose curve; further: nearly all actives have a fitted effect of over 45% in size; further: potency means the concentration at half of the fitted maximal effect)
# Sequence of Thyrotropin receptor (Homo sapiens) (P16473 whole entry, looked up): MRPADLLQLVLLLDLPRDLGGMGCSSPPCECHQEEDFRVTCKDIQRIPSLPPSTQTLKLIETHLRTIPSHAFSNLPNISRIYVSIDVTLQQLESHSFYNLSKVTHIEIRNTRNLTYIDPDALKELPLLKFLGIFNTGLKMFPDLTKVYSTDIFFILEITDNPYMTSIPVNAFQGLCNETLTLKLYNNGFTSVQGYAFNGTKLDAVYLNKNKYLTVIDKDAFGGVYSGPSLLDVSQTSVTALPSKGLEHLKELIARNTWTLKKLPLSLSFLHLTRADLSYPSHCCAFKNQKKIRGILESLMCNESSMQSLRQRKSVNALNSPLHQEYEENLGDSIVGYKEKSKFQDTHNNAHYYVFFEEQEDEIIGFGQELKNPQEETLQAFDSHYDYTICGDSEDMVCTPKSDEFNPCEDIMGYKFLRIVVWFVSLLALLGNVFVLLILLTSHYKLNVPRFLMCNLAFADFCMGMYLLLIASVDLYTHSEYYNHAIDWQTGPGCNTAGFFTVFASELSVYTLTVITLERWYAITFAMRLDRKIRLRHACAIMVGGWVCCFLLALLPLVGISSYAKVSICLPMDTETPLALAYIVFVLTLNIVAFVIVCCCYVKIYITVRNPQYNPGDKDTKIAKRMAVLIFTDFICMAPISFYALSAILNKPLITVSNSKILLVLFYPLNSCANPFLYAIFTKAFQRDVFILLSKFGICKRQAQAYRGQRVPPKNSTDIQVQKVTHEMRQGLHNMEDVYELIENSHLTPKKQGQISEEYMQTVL
# Method in brief: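 Steps: seed 800 TSHR-HEK293 cells per well; add test compound and hold 30 min at ambient temperature; dispense cAMP-d2 then anti-cAMP cryptate; incubate 1 h at ambient; measure fluorescence intensity.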
# [10] = qHTS assay to identify small molecule antagonists of the estrogen related receptor signaling pathway with the pleiotropic PPARgamma coactivator (PGC) from Tox21 10K library (AID 1224841; call rule not given here; further: actives are mostly falling curves and most rising ones were filed inactive; nearly all actives have a fitted effect of over 50% in size; further: potency means the concentration at half of the fitted maximal effect)
# Method in brief: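 Compound exposure ran 18 hours at 37 C in PGC/ERR cells (2,000/well) that had first rested 6 hours in a 37 C/5% CO2 incubator. Luciferase activity was then detected with One-Glo after a 30-minute room-temperature step.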
SMILES,Potency [1],Potency [2],Potency [3],Potency [4],Potency [5],Potency [6],Potency [7],Potency [8],Potency [9],Potency [10]
COC(=O)C(Br)CBr (stereo unspecified),inactive,inactive,inactive,inactive,inactive,inactive,inactive,inactive,,
Clc1cccc2ccccc12,inactive,inactive,inactive,inactive,inactive,inactive,inactive,,inactive,
CC/C(=N\OC/C=C/Cl)C1=C(O)CC(C2CCOCC2)CC1=O (stereo unspecified),inactive,inactive,inactive,inactive,inactive,inactive,inactive,inactive,inactive,inactive
N#C/C(N)=C(/N)C#N,inactive,inactive,inactive,inactive,inactive,inactive,inactive,inactive,inactive,
CCCCOC(=O)c1ccccc1C(=O)OCc1ccccc1,inactive,inactive,inactive,inactive,inactive,54.5 µM (active),inactive,inactive,,
C=C(C#N)CCC#N,inactive,inactive,inactive,inactive,inactive,inactive,inactive,inactive,inactive,inactive
C[C@H]1CNCCc2ccc(Cl)cc21,inactive,inactive,inactive,inactive,inactive,inactive,inactive,inactive,inactive,
COC(C)(C)CCC[C@H](C)C/C=C/C(C)=C/C(=O)OC(C)C,inactive,inactive,inactive,inactive,inactive,inactive,inactive,inactive,inactive,inactive
CCBr,inactive,inactive,inactive,inactive,inactive,inactive,inactive,inactive,inactive,
O=C(CCl)c1ccc(Cl)cc1Cl,inactive and 21.1 µM (active),inactive,inactive,inactive,13.3 µM (active),inactive,inactive,inactive,inactive,
c1ccc(CN2CCNCC2)cc1,inactive,inactive,inactive,inactive,inactive,inactive,inactive,,inactive,
C=CC(=O)OCCCCO,inactive,inactive,inactive,inactive,inactive,inactive,inactive,inactive,,
CC(C)N(C(=O)COc1nnc(C(F)(F)F)s1)c1ccc(F)cc1,inactive,inactive,inactive,inactive,inactive,,inactive,inactive,,
CCCN(CC1CC1)c1c([N+](=O)[O-])cc(C(F)(F)F)cc1[N+](=O)[O-],inactive,inactive,inactive,inactive,inactive,,inactive,,6.86 µM (active),
COc1ccc(-c2ccccc2)cc1NNC(=O)OC(C)C,63.7 µM (active),inactive,inactive,inactive,inactive,63.7 µM (active),,inactive,,35.8 µM (active)
Cc1ccc(N)cc1C,inactive,inactive,inactive,inactive,inactive,4.9 µM (active),,3.47 µM (active),inactive,
Cn1cc[n+](C)c1 (tested in a mixture with another compound),inactive,inactive,inactive,inactive,inactive,inactive,,,inactive,
CNC(C)Cc1ccccc1OC (stereo unspecified),inactive,inactive,inactive,inactive,inactive,inactive,,,inactive,
CCCCN(N=O)C(=N)N[N+](=O)[O-],inactive,inactive,inactive,inactive,31.3 µM (active),inactive,inactive,,inactive,
CCOP(=O)(OCC)Oc1ccc([N+](=O)[O-])cc1,inactive,inactive,inactive,inactive,inactive,inactive,,inactive,inactive,
Clc1cc(Cl)c(Cl)c(Cl)c1,inactive,inactive,inactive,inactive,inactive,inactive,inactive,,inactive,
ClC=C(Cl)Cl,inactive,inactive,inactive,inactive,inactive,inactive,,inactive,inactive,
Nc1nc(N)nc(N)n1,inactive,inactive,inactive,inactive,inactive,inactive,inactive,,inactive,
NC(=O)C(Cl)(Cl)Cl,inactive,inactive,inactive,inactive,inactive,inactive,,,inactive,
O=C(CBr)Nc1ccc(Cl)cc1C(=O)c1ccccc1F,inactive,inactive,inactive,inactive,inactive,26.6 µM (active),,inactive,inactive,inactive
C[C@@H]1CC[C@H]2[C@@H](C)C(=O)O[C@@H]3O[C@@]4(C)CC[C@@H]1[C@]32OO4,inactive,inactive,inactive,inactive,inactive,,,inactive,inactive,
CCOP(=S)(Oc1ccc([N+](=O)[O-])cc1)c1ccccc1 (stereo unspecified),inactive,inactive,inactive,inactive,inactive,,inactive,inactive,,inactive
